# Columns and labels:
# Conditions in all cases: concentration: 1 μM, replicates: in singlicate; n = 1
# [1] = test system: T1, FAK
# T1 construct: gene PTK2
# [2] = test system: FER
# [3] = test system: FES
# [4] = test system: FGFR1
# [5] = test system: FGFR2
# [6] = test system: FGFR3
# [7] = test system: FGFR4
# [8] = test system: FGR
# [9] = test system: FLT1
# [10] = test system: FLT3-autoinhibited
# [11] = test system: FLT3
# [12] = test system: FLT4
# [13] = test system: FRK
# [14] = test system: FYN
# [15] = test system: GAK
# [16] = test system: T2, GCN2(Kin.Dom.2,S808G)
# T2 construct: gene EIF2AK4
# [17] = test system: GRK1
# [18] = test system: T3, GRK2
# T3 construct: gene ADRBK1
# [19] = test system: T4, GRK3
# T4 construct: gene ADRBK2
# [20] = test system: GRK4
# 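Further: KINOMEscan kinase panel screen.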
SMILES,%Inh [1],%Inh [2],%Inh [3],%Inh [4],%Inh [5],%Inh [6],%Inh [7],%Inh [8],%Inh [9],%Inh [10],%Inh [11],%Inh [12],%Inh [13],%Inh [14],%Inh [15],%Inh [16],%Inh [17],%Inh [18],%Inh [19],%Inh [20]
Cc1cccc(-c2nc(-c3ccc(S(C)(=O)=O)cc3)sc2-c2ccnc(NCCc3ccccc3)c2)c1,0%,0%,0%,5%,1%,0%,0%,0%,18%,0%,0%,7%,66%,0%,0%,16%,11%,0%,6%,0%
O=C(Nc1n[nH]c2nc(-c3nccs3)c(Br)cc12)C1CC1 [SB-742251],0%,0%,12%,0%,0%,0%,10%,29%,36%,0%,88%,8%,2%,3%,0%,0%,1%,0%,27%,0%
Cc1ccc(-c2cc(-c3c[nH]nc3-c3ccccn3)ccn2)cc1 [GW684088],0%,13%,21%,0%,0%,30%,9%,22%,5%,22%,0%,0%,4%,0%,80%,0%,8%,0%,74%,0%
Cc1cccc(-c2nc(Nc3cccc(C(N)=O)c3)c3ccccc3n2)n1 [GW876019],0%,0%,25%,0%,17%,1%,0%,58%,42%,0%,0%,10%,16%,0%,0%,0%,14%,0%,0%,0%
Cc1cccc(-c2cc(Nc3ccncc3)c3ccccc3n2)n1 [GSK223675],0%,0%,0%,0%,0%,12%,0%,7%,13%,7%,0%,0%,0%,40%,0%,0%,0%,0%,0%,0%
COc1ccc2nc(-c3cccc(C)n3)nc(Nc3ccncc3)c2c1 [GSK204919],0%,14%,17%,0%,7%,20%,20%,27%,28%,3%,0%,5%,9%,13%,8%,0%,0%,0%,43%,0%
CS(=O)(=O)c1ccc(-c2c(-c3ncn[nH]3)sc(N3CCOCC3)c2C#N)cc1,0%,14%,42%,32%,9%,5%,0%,40%,13%,2%,0%,0%,8%,0%,0%,11%,25%,26%,26%,0%
CCn1c(-c2cccnc2O)nc2cnccc21 [SB-736715],0%,0%,0%,0%,0%,0%,0%,0%,0%,0%,23%,0%,0%,0%,0%,8%,0%,0%,21%,19%
COc1cc2ncn(-c3cc(OCC4CCCO4)c(C(N)=O)s3)c2cc1OC (stereo not drawn) [GSK204607],0%,9%,11%,0%,0%,24%,0%,29%,20%,0%,0%,36%,17%,33%,53%,0%,0%,0%,16%,0%
CCCc1ccc(S(=O)(=O)NC2CCN(c3ccnc(Nc4ccc(F)cc4)n3)C2)cc1 (stereo not drawn) [GSK1379715],0%,0%,0%,0%,0%,2%,11%,23%,18%,0%,0%,0%,8%,0%,10%,0%,100%,0%,33%,0%
Cc1cc(NCC(c2ccccc2)c2ccccc2)nc(NCc2ccc(C(F)(F)F)cc2)n1 [GW497681],0%,0%,0%,0%,0%,20%,1%,20%,11%,0%,0%,0%,0%,0%,0%,0%,0%,0%,22%,0%
Cc1ccc(NC(=O)Nc2cccc(Cl)c2)cc1-c1ccc(C(=O)Nc2ccncc2)cc1 [GSK1398468],0%,6%,9%,0%,0%,7%,5%,30%,25%,14%,1%,18%,47%,8%,5%,0%,0%,0%,23%,0%
COc1ccc(Nc2nccc(-c3cccc(NC(=O)c4cc5cc(F)ccc5[nH]4)c3)n2)cc1 [GSK1229782],1%,43%,27%,21%,0%,13%,2%,60%,17%,0%,39%,0%,40%,31%,49%,4%,0%,0%,45%,0%
Cn1ccc2ncnc(Oc3ccc(Nc4nc5ccccc5[nH]4)cc3)c21,0%,0%,0%,3%,0%,0%,0%,9%,0%,0%,0%,0%,0%,0%,0%,0%,4%,0%,0%,9%
Cc1cccc(-c2nc(Nc3ccc4[nH]ncc4c3)c3ccccc3n2)n1 [GW857175],0%,11%,0%,5%,0%,0%,0%,0%,12%,32%,13%,6%,3%,0%,0%,5%,3%,40%,0%,10%
Cc1csc(-c2nc(Nc3ccncc3)c3ccccc3n2)n1 [GW869640],3%,7%,10%,17%,6%,6%,16%,7%,19%,26%,39%,6%,4%,24%,21%,13%,27%,0%,0%,29%
Cn1ccc2ncnc(Oc3ccc(NC(=O)Nc4ccccc4)cc3)c21,8%,16%,5%,14%,0%,0%,11%,0%,89%,48%,97.4%,15%,11%,4%,4%,11%,0%,0%,11%,0%
O=C1NC(=O)C(N2CCc3ccccc32)=C1c1ccccc1Cl [SB-373598],0%,34%,15%,7%,15%,33%,9%,21%,6%,0%,2%,20%,20%,18%,0%,4%,19%,0%,0%,24%
CC1=C(C(=O)Nc2cc3cn[nH]c3cc2F)C(c2ccc(C(F)(F)F)cc2)CC(=O)N1 (stereo not drawn) [GSK429286],0%,4%,0%,0%,3%,17%,8%,24%,17%,0%,0%,11%,18%,26%,0%,14%,5%,27%,73%,10%
Cc1ccc(C(=O)Nc2ccc(Nc3ccnc4cc(-c5ccccn5)ccc34)cc2O)cc1.Cl [GW440146],0%,30%,0%,1%,0%,0%,0%,59%,28%,0%,0%,0%,48%,41%,7%,12%,0%,0%,24%,0%
O=C(O)COc1ncnc2cc(-c3ccc4[nH]ncc4c3)sc12,5%,0%,7%,23%,1%,0%,0%,0%,0%,39%,2%,2%,100%,100%,4%,0%,3%,20%,23%,0%

SMILES,%Inh [1],%Inh [2],%Inh [3],%Inh [4],%Inh [5],%Inh [6],%Inh [7],%Inh [8],%Inh [9],%Inh [10],%Inh [11],%Inh [12],%Inh [13],%Inh [14],%Inh [15],%Inh [16],%Inh [17],%Inh [18],%Inh [19],%Inh [20]
Nc1ncnc2[nH]c(-c3ccccc3)nc12 [AH5015],8%,0%,8%,2%,0%,25%,2%,31%,2%,0%,0%,0%,13%,39%,44%,27%,0%,0%,49%,0%
Clc1cc(Cl)cc(Nc2ccnc(Nc3cc(Cl)cc(Cl)c3)n2)c1 [GSK175726],0%,13%,9%,0%,50%,22%,6%,46%,16%,0%,0%,0%,45%,8%,30%,0%,100%,0%,7%,0%
COc1cc(Nc2nccc(N3CCC(NC(=O)Nc4cc(C)ccc4C)C3)n2)cc(OC)c1OC (stereo not drawn) [GSK1379762],0%,0%,0%,5%,11%,30%,0%,14%,22%,0%,36%,14%,8%,0%,28%,3%,0%,0%,10%,20%
COc1ccc(CNC(=O)NC2CCN(c3ccnc(Nc4cc(OC)c(OC)c(OC)c4)n3)C2)cc1 (stereo not drawn) [GSK1379748],0%,0%,7%,0%,2%,9%,15%,14%,20%,3%,71%,26%,5%,22%,16%,0%,0%,0%,40%,0%
O=C(Nc1ccc2c(c1)OCO2)NC1CCN(c2ccnc(Nc3ccc(F)cc3)n2)C1 (stereo not drawn) [GSK1379724],0%,7%,15%,0%,0%,7%,7%,11%,19%,0%,0%,0%,11%,9%,0%,6%,0%,0%,93.7%,0%
Fc1cccc(COc2nnc(-c3ccc4c(c3)CCO4)o2)c1,0%,0%,14%,5%,0%,0%,0%,19%,0%,3%,4%,0%,0%,0%,2%,5%,0%,0%,23%,0%
CN1C(=O)C(Nc2ccc(Cl)c(C(=O)O)c2)=C(c2ccc(Cl)cc2)C1=O [SB-404290],7%,5%,0%,0%,0%,0%,0%,0%,0%,22%,0%,0%,0%,0%,14%,9%,12%,0%,4%,19%
CS(=O)(=O)c1ccc(-c2nc3n(c2-c2ccncc2)CCC3)cc1 [SKF-105942],0%,1%,22%,0%,0%,2%,18%,43%,11%,0%,0%,0%,16%,12%,7%,9%,7%,0%,24%,23%
Cc1ccc(NC(=O)Nc2cc(C(C)(C)C)nn2-c2ccccc2)cc1 [GSK1014915],0%,20%,0%,6%,25%,16%,15%,18%,33%,38%,98.6%,15%,22%,4%,11%,9%,9%,0%,92.4%,7%
NC(=O)c1nnc2ccccc2c1N,12%,0%,4%,41%,7%,90%,0%,21%,7%,16%,15%,5%,0%,0%,24%,13%,12%,67%,13%,28%
COc1cccc(NC(=O)NC2CCN(c3ccnc(Nc4ccc(F)cc4)n3)C2)c1 (stereo not drawn) [GSK1379721],0%,0%,0%,0%,0%,6%,1%,0%,11%,0%,3%,0%,0%,25%,3%,0%,0%,0%,18%,0%
O=c1cc(N2CCOCC2)nc2n(Cc3cccc(Cl)c3Cl)ccn12 [GSK2286295],0%,12%,12%,0%,0%,5%,12%,16%,26%,0%,0%,3%,0%,47%,6%,0%,5%,0%,0%,0%
C[C@@H]1CCCCN1c1cc(-c2ccc3c(N)n[nH]c3c2)nc(N)n1 [GSK2258759],0%,0%,0%,0%,0%,7%,3%,17%,14%,0%,0%,0%,5%,19%,14%,0%,0%,0%,0%,0%
COc1cccc(-c2cc(-c3c[nH]nc3-c3ccccn3)ccn2)c1 [GW680338],0%,0%,9%,0%,0%,1%,6%,19%,3%,0%,0%,83%,10%,11%,75%,7%,1%,0%,14%,0%
Cc1c(Cn2ccn3c(=O)cc(N4CCOCC4)nc23)cccc1C(F)(F)F [GSK2289044],0%,7%,23%,0%,19%,28%,5%,14%,0%,0%,0%,0%,0%,30%,10%,0%,0%,0%,0%,0%
O=C(Nc1n[nH]c2cc(-c3cccc(F)c3F)ccc12)C1CC1 [SB-733894],3%,0%,53%,0%,0%,0%,0%,61%,0%,12%,0%,0%,0%,0%,6%,0%,44%,0%,0%,0%
Cc1cccc(-c2nc(C)cc(Nc3ccncc3)n2)n1 [GSK257997],0%,42%,0%,7%,14%,16%,0%,8%,32%,0%,5%,13%,0%,36%,0%,0%,0%,0%,0%,0%
Cl.c1ccc(-c2n[nH]cc2-c2ccnc(-c3ccc(CN4CCOCC4)cc3)c2)nc1 [GW776245],31%,3%,3%,0%,15%,20%,1%,22%,26%,0%,0%,14%,0%,0%,46%,0%,37%,0%,0%,31%
COC(=O)c1c(-c2ccccc2)c2cc(OC)ccc2c(=O)n1Cc1ccccc1,0%,0%,22%,7%,3%,3%,0%,29%,0%,21%,8%,9%,45%,0%,6%,2%,0%,0%,1%,0%
CC(=O)Nc1nc2cnc(Nc3cc(NC(=O)c4cccc(CCC#N)c4)ccc3C)nc2s1,7%,0%,17%,9%,22%,17%,0%,21%,30%,5%,0%,30%,83%,4%,7%,0%,0%,0%,0%,0%
CC(C)(C)c1ccc(C(=O)Nc2cn3cc(Cl)ccc3n2)cc1,0%,4%,0%,12%,0%,0%,0%,0%,43%,0%,70%,0%,12%,99.3%,0%,36%,10%,0%,0%,0%

# Reference: PMC5540273 (PLoS ONE, 2017)
